PubChem BioAssay (EPA / NIEHS)
Values joined by “and” are separate entries in the source; they are usually repeats but may differ in a detail not shown here. Equal entries are not always repeated. Inconclusive results are not listed. More than one record can exist for a structure, and the calls need not agree. Active and inactive are the calls of the source. The calls were made as follows, unless noted: active = hit-call score of the fitted dose curve at least 0.9, where 1 is the maximum; inactive = score below 0.9.

Tests used:
[1] = biological target: Nuclear receptor subfamily 1 group I member 3 (Homo sapiens) (UniProt Q14994); experiment: ATG_CAR_TRANS: Attagene TRANS-FACTORIAL HepG2 Assay for human Constitutive Androstane Receptor (CAR) (AID 2282969; active = hit-call score of the fitted dose curve at least 0.9, where 1 is the maximum;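 also: activators raise reporter mRNA above DMSO so AC50 marks induction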); settings: HepG2 Attagene TRANS-FACTORIAL CAR reporter
Summary of the method: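 Steps: transient transfection of HepG2 with multiple GAL4-UAS reporter units; 24 h compound incubation; RNA isolation, RT-PCR, 6-FAM primer extension, HpaI digest; capillary electrophoresis. Gain-of-signal relative to DMSO negative control.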

[2] = biological target: Estrogen-related receptor gamma (Homo sapiens) (UniProt P62508); experiment: ATG_ERRg_TRANS: Attagene TRANS-FACTORIAL HepG2 Assay for human Estrogen-Related Receptor gamma (ERRg) (AID 2282977; active = hit-call score of the fitted dose curve at least 0.9, where 1 is the maximum;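 also: hits increase reporter signal over DMSO so potencies reflect activators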); settings: HepG2 Attagene TRANS reporter, ERRg transactivation
Summary of the method: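 Induction of reporter transcripts through a chimeric NR-Gal4 protein is quantified in transfected human HepG2 liver cells after 24 h chemical exposure, using RT-PCR with capillary electrophoresis detection and DMSO as baseline.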

[3] = biological target: Retinoic acid receptor RXR-alpha (Homo sapiens) (UniProt P19793); experiment: OT_NURR1_NURR1RXRa_1440: Odyssey Thera (OT) 24-hour HEK293T Protein Complementation Assay for Nurr1/retinoid X receptor (RXR) (AID 2283386; active = hit-call score of the fitted dose curve at least 0.9, where 1 is the maximum)
Summary of the method: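 Steps: fragment-tagged Nurr1 and RXRα expressed in HEK293T; compounds added; after 24 h, complemented reporter quantified by fluorescence intensity; signal increase over DMSO fitted as the single endpoint.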

[4] = ACEA_AR_antagonist_AUC_viability: ACEA Biosciences xCELLigence Real-Time Cell Analysis on Androgen Receptor Antagonism for Viability (AID 2283776; active = hit-call score of the fitted dose curve at least 0.9, where 1 is the maximum;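 also: area under impedance growth curve at 80 h after dosing as viability; hits lower the growth signal relative to DMSO meaning cytotoxicity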)
Summary of the method: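 22Rv1 human prostate cancer cells were seeded on electrode plates, monitored overnight, then exposed to eight 1:4 dilutions from 100 uM final. Impedance-based growth kinetics at 80 h gave an AUC viability endpoint normalized to DMSO.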

[5] = ATG_ERE_CIS: Attagene CIS-FACTORIAL HepG2 Assay for Estrogen Response Element (ERE) (AID 2282940); settings: HepG2 ERE cis-reporter, Attagene RNA transcript; actives raise or lower the signal
Summary of the method: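 After 24 h compound treatment, RNA from transfected HepG2 cells was reverse-transcribed, reporter cDNA PCR-amplified, FAM-labelled, HpaI-cut and resolved by capillary electrophoresis. ERE-driven cis reporter transcripts reflect endogenous factors; gain or loss scored against DMSO.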

[6] = read-out: Transforming growth factor beta 1 (TGFb1), TGFB1 (gene 7040); experiment: BSK_KF3CT_TGFb1: BioMAP Diversity Plus: KF3CT Assay for Transforming growth factor beta 1 (TGFb1) Biomarker Activity (AID 2283072); settings: primary human keratinocytes with fibroblasts; actives raise or lower the signal
Summary of the method: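 KF3CT co-culture (keratinocytes + fibroblasts), 24 h exposure → TGF-b1 ELISA → bidirectional fit, DMSO = baseline. Parallel SRB total-protein staining (0.1% SRB, 10% TCA fixation, 560 nm) for cytotoxicity.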

[7] = BSK_BT_PBMCCytotoxicity: PBMC Cytotoxicity Assessment in the BioMAP Diversity Plus: BT Assay (AID 2284225); settings: primary human B cells with PBMC;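 also: PBMC viability measured by Alamar Blue dye reduction fluorescence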
Summary of the method: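 Viability by Alamar Blue reduction (6 h, ex/em 546/580 nm) after 90 h culture of SEB/TSST-1-activated PBMC (20 ng/mL each) given compound 1 h before activation. DMSO served as baseline for curve fitting.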

[8] = read-out: Secreted IgG (sIgG), gene 3500; experiment: BSK_BT_sIgG: BioMAP Diversity Plus: BT Assay for Secreted IgG (sIgG) Biomarker Activity (AID 2284226); settings: primary human B cells with PBMC
Summary of the method: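 Cells (B cells with peripheral blood mononuclear cells) are dosed, cultured 24 h, then supernatant IgG is measured by ELISA. DMSO serves as negative control; curves are fitted for signal increase.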

[9] = read-out: Tumor necrosis factor (Homo sapiens) (UniProt P01375); experiment: BSK_BT_xTNFa: BioMAP Diversity Plus: BT Assay for Tumor necrosis factor alpha (TNF-alpha) Biomarker Activity (AID 2284230); settings: primary human B cells with PBMC
Summary of the method: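 B cells with PBMC in co-culture, dosed and sampled at 24 h; secreted TNF-alpha measured by Luminex xMAP bead assay. Activity fitted in the gain direction against DMSO as negative control and baseline.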

[10] = read-out: Vascular cell adhesion molecule 1 (VCAM1), VCAM1 (gene 7412); experiment: BSK_MyoF_VCAM1: BioMAP Diversity Plus: MyoF Assay for Vascular cell adhesion molecule 1 (VCAM1) Biomarker Activity (AID 2284231); settings: primary human lung fibroblasts
Summary of the method: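 Primary human lung fibroblasts (BioMAP MyoF system) dosed with chemical, VCAM-1 measured by ELISA 24 hours later. Fitted in the positive direction against DMSO; parallel SRB staining assessed cytotoxicity.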

[11] = read-out: Collagen I, COL1A1 (gene 1277); experiment: BSK_MyoF_CollagenI: BioMAP Diversity Plus: MyoF Assay for Collagen I Biomarker Activity (AID 2284238); settings: primary human lung fibroblasts
Summary of the method: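 Primary human lung fibroblasts (MyoF system) treated 24 h; Collagen I quantified by ELISA and fitted in positive direction against DMSO. Parallel SRB total-protein staining assessed overt cytotoxicity.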

[12] = read-out: Collagen III, COL3A1 (gene 1281); experiment: BSK_MyoF_CollagenIII: BioMAP Diversity Plus: MyoF Assay for Collagen III Biomarker Activity (AID 2284239); settings: primary human lung fibroblasts
Summary of the method: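 Primary human lung fibroblasts (BioMAP MyoF system) exposed 24 h. Collagen III measured by ELISA; positive-direction fit relative to DMSO.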

[13] = read-out: Interleukin 17F (IL17F), IL17F (gene 112744); experiment: BSK_BT_xIL17F: BioMAP Diversity Plus: BT Assay for Interleukin 17F (IL17F) Biomarker Activity (AID 2284243); settings: primary human B cells with PBMC
Summary of the method: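 Human PBMC co-cultured with B cells, compound exposure 24 h; secreted IL-17F quantified by Luminex xMAP, referenced to DMSO control. PBMC viability measured in parallel by Alamar Blue reduction.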

[14] = read-out: Actin alpha 1 (ACTA1), ACTA1 (gene 58); experiment: BSK_MyoF_ACTA1: BioMAP Diversity Plus: MyoF Assay for Actin alpha 1 (ACTA1) Biomarker Activity (AID 2284244); settings: primary human lung fibroblasts
Summary of the method: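 Cells were exposed to chemical for 24 h before a-SMA levels were quantified by ELISA in human lung fibroblasts. Increases were fitted against DMSO as negative control; parallel SRB staining (0.1% after 10% TCA fixation, 560 nm) assessed cytotoxicity.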

[15] = read-out: Interleukin 2 (IL2), IL2 (gene 3558); experiment: BSK_BT_xIL2: BioMAP Diversity Plus: BT Assay for Interleukin 2 (IL2) Biomarker Activity (AID 2284245); settings: primary human B cells with PBMC
Summary of the method: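 The BT system combines human B cells with peripheral blood mononuclear cells. Twenty-four hours after chemical dosing, secreted IL-2 was measured with xMAP bead technology, and responses were analyzed as increases over DMSO controls.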

[16] = read-out: Collagen IV, COL4A1 (gene 1282); experiment: BSK_MyoF_CollagenIV: BioMAP Diversity Plus: MyoF Assay for Collagen IV Biomarker Activity (AID 2284247); settings: primary human lung fibroblasts
Summary of the method: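 Human lung fibroblast system, 24 h chemical exposure. Endpoint: Collagen IV by ELISA, upward fit vs DMSO.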

[17] = read-out: Matrix Metallopeptidase 1 (MMP1), MMP1 (gene 4312); experiment: BSK_MyoF_MMP1: BioMAP Diversity Plus: MyoF Assay for Matrix Metallopeptidase 1 (MMP1) Biomarker Activity (AID 2284268); settings: primary human lung fibroblasts
Summary of the method: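 Human lung fibroblast primary cells; MMP1 measured by ELISA 24 h after dosing, fitted in the positive direction relative to DMSO. Parallel SRB staining (0.1%, after 10% TCA fixation, 560 nm) assesses overt cytotoxicity.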

[18] = read-out: TIMP metallopeptidase inhibitor 1 (TIMP1), TIMP1 (gene 7076); experiment: BSK_MyoF_TIMP1: BioMAP Diversity Plus: MyoF Assay for TIMP metallopeptidase inhibitor 1 (TIMP1) Biomarker Activity (AID 2284269); settings: primary human lung fibroblasts
Summary of the method: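 ELISA quantified TIMP-1 levels after 24 h dosing of primary human lung fibroblasts, with DMSO as baseline. Parallel SRB total protein staining (0.1% SRB after TCA fixation, 560 nm) flagged overt cytotoxicity.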

[19] = biological target: Retinoic acid receptor RXR-alpha (Homo sapiens) (UniProt P19793); experiment: OT_NURR1_NURR1RXRa_0480: Odyssey Thera (OT) 8-hour HEK293T Protein Complementation Assay for Nurr1/retinoid X receptor (RXR) (AID 2283385; active = hit-call score of the fitted dose curve at least 0.9, where 1 is the maximum)
Summary of the method: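 Interaction of bait and prey reconstitutes a functional reporter, whose fluorescence was measured in HEK293T cells dosed with compound for 8 hours. Signal gain relative to DMSO defined the single endpoint.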

[20] = biological target: human Tyrosine Protein Kinase Receptor Tie-2 (Tie2), TEK (gene 7010) (UniProt Q02763); experiment: NVS_ENZ_hTie2: NovaScreen (NVS) Enzymatic Assay for human Tyrosine Protein Kinase Receptor Tie-2 (Tie2) (AID 2283225; active = hit-call score of the fitted dose curve at least 0.9, where 1 is the maximum)
Summary of the method: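 Substrate and product were separated by mobility shift and detected by fluorescence after a 1-hour reaction with recombinant Tie2. Chemicals passing a 25 uM single-point screen were titrated to a maximum of 50 uM. Results were normalized to DMSO baseline.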

Measured: AC50

Retinoic acid receptor RXR-alpha (Homo sapiens), sequence (P19793 whole entry, looked up, the tested form may be a part): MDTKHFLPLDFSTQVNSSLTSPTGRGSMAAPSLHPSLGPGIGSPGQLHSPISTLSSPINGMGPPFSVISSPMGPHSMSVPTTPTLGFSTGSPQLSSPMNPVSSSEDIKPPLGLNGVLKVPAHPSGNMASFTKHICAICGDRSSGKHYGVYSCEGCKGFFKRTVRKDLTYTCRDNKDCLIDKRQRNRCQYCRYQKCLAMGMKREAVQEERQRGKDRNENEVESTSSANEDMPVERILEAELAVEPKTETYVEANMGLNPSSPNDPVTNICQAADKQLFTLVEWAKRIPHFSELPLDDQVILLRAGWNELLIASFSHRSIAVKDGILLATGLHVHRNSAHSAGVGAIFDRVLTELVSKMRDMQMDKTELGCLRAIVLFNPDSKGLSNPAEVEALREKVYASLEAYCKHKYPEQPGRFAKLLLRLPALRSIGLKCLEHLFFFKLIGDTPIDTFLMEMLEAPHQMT
Nuclear receptor subfamily 1 group I member 3 (Homo sapiens), sequence (Q14994 whole entry, looked up, the tested form may be a part): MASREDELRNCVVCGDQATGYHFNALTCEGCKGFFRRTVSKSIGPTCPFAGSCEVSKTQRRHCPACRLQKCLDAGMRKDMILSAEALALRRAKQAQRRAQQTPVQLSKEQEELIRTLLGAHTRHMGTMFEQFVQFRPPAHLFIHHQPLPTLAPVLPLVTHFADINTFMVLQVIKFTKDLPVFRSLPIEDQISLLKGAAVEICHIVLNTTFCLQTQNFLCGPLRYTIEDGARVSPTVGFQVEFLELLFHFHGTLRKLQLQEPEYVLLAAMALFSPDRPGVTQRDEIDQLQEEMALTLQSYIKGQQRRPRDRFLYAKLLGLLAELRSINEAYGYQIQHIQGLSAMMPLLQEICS
human Tyrosine Protein Kinase Receptor Tie-2 (Tie2), TEK (gene 7010), sequence (Q02763 whole entry, looked up): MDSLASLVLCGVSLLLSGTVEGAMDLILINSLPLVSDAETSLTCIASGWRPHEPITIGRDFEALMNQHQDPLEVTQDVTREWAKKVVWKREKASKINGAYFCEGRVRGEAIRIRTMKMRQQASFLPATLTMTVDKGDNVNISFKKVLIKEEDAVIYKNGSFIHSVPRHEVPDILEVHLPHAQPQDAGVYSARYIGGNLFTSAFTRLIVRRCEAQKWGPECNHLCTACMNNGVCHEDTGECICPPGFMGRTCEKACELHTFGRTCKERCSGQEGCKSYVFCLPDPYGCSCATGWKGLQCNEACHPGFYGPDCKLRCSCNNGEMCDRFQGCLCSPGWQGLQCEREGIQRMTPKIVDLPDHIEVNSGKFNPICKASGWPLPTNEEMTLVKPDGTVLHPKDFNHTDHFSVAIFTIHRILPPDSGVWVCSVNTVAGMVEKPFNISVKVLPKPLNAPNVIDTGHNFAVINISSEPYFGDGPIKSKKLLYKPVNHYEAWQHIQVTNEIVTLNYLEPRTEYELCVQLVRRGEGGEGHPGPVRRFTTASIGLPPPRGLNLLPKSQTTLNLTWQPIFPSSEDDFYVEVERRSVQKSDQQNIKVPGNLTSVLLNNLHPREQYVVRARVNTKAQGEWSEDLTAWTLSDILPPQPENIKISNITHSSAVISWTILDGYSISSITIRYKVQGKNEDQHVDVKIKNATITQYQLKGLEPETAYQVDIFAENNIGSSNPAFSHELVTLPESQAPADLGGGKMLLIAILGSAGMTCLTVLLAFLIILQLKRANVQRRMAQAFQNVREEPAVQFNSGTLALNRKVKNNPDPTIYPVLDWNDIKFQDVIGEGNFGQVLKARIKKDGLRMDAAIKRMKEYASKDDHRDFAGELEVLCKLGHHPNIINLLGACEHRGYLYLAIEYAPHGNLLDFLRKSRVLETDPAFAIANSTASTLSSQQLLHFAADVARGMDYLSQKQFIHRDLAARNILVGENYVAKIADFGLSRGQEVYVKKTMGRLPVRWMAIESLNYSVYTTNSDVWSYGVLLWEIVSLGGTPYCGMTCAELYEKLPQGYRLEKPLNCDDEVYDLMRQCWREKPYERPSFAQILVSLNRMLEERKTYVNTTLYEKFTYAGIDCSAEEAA
Estrogen-related receptor gamma (Homo sapiens), sequence (P62508 whole entry, looked up, the tested form may be a part): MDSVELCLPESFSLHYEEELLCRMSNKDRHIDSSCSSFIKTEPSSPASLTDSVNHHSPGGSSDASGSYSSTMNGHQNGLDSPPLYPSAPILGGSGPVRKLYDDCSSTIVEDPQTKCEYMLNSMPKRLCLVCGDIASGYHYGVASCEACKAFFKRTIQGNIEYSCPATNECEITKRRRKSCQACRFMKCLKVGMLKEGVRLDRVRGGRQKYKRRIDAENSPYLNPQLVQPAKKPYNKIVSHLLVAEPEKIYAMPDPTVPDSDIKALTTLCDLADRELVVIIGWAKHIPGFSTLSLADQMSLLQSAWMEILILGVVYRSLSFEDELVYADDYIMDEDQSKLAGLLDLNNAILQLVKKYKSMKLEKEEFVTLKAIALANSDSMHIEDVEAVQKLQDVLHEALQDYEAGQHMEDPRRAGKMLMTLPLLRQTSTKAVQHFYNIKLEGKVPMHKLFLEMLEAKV
Tumor necrosis factor (Homo sapiens), sequence (P01375 whole entry, looked up): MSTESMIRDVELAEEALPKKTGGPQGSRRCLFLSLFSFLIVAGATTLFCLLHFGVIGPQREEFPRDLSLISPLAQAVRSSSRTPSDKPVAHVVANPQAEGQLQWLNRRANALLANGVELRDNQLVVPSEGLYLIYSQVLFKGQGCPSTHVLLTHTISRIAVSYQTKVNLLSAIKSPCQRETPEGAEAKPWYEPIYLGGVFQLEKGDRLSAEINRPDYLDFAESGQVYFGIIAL

O=C=Nc1ccccc1
inactive: [1] | [2] | [3] | [4]

C=CC(=O)OCCCCOC(=O)C=C
inactive: [5] | [2]

O=C1C=CC(=O)C=C1
inactive: [16] | [17] | [18]
active: [6] 29.9 µM and 12.4 µM | [7] 17.3 µM and 27.7 µM | [8] 10.9 µM and 28 µM | [9] 24 µM and 33.1 µM | [10] 34 µM and 29.6 µM | [11] 31.8 µM and 25.3 µM | [12] 32.2 µM and 20 µM | [13] 29.2 µM | [14] 30.9 µM and 20 µM | [15] 26.3 µM and 32 µM | [16] 34.4 µM | [17] 5.76 µM | [18] 30.3 µM

O=[N+]([O-])O
inactive: [19] | [3] | [4]

C[N+](=O)[O-]
inactive: [5] | [2]

CN(C)N
inactive: [19] | [4]

CNC(=O)Oc1cc(C)c(SC)c(C)c1
active: [5] 26.5 µM | [7] 15.6 µM | [8] 10.6 µM | [9] 29.7 µM | [13] 20 µM
not listed: [2] | [3] | [4] | [19] | [20]
inactive: all other assays above

Nc1ccc([N+](=O)[O-])cc1N
inactive: [2]

Cc1ccc(OP(=O)(Oc2ccc(C)cc2)Oc2ccc(C)cc2)cc1 (tested in a mixture with another compound)
inactive: [3] | [9] | [10] | [12] | [16] | [18]
active: [6] 4.81 µM | [19] 15.5 µM | [7] 5.41 µM | [8] 13.5 µM | [11] 32.6 µM | [13] 24.6 µM | [14] 26.4 µM | [15] 20 µM | [17] 27.6 µM

CC1(C)[C@H](C(=O)O[C@H](C#N)c2cccc(Oc3ccccc3)c2)[C@@H]1C=C(Br)Br
inactive: [6] | [19] | [4] | [7] | [9] | [10] | [11] | [12] | [14] | [16] | [17] | [18]
active: [4] 50 µM | [8] 23.2 µM and 29.8 µM | [13] 28.7 µM and 20 µM | [15] 29.1 µM and 20 µM

CN(N=O)c1ccccc1
inactive: [5]

C[N+](C)(C)CC(=O)[O-]
inactive: [5]

CCOC(=O)COc1ccc(Cl)cc1Cl
inactive: [1] | [19] | [3]

S=c1[nH]c2ccccc2[nH]1
inactive: [1] | [2]

O=C(NC(=O)c1c(F)cccc1F)Nc1ccc(Oc2ccc(C(F)(F)F)cc2Cl)cc1F
active: [3] 31.3 µM
inactive: [4]

CC(=O)C=Cc1ccccc1
inactive: [3]
active: [19] 1.12 µM

O=C(O)CCl
inactive: [2] | [19]

COCC(=O)N(c1c(C)cccc1C)N1CCOC1=O
not listed: [2] | [3] | [4] | [5] | [19] | [20]
inactive: all other assays above

c1ccc(Nc2ccc3ccccc3c2)cc1
inactive: [1] | [7] | [16] | [17]
active: [5] 8.6 µM | [6] 26.6 µM | [8] 31.5 µM | [9] 20 µM | [10] 31.2 µM | [11] 31 µM | [12] 20 µM | [13] 30.8 µM | [14] 29 µM | [15] 20 µM | [18] 34.4 µM

CC(C)(c1ccc(O)cc1)c1ccc(O)cc1
inactive: [20]

N#CSCSc1nc2ccccc2s1
inactive: [20]

Cc1nc(-c2ccc3c(c2)CCN(CCC2CCC(NC(=O)/C=C/c4ccc(F)cc4)CC2)CC3)no1 (stereo not given)
active: [20] 16.2 µM

CCCCCCCCCCCCCC[P+](CCCC)(CCCC)CCCC
active: [20] 15.3 µM

C[C@]12CC[C@@H]3c4ccc(O)cc4C[C@@H](CCCCCCCCCS(=O)CCCC(F)(F)C(F)(F)F)[C@H]3[C@@H]1CC[C@@H]2O (stereo not given in full)
inactive: [20]

NC(=NCCCCCCN=C(N)/N=C(\N)Nc1ccc(Cl)cc1)/N=C(\N)Nc1ccc(Cl)cc1
inactive: [20]

CCCCCCCCCCCCc1ccccc1S(=O)(=O)O
active: [20] 9.14 µM
